From PubChem BioAssay (NCI)
Compounds without any hit were thinned out: in the full panel of roughly 79,000, 15% have a hit. Rule as the data show it: active = growth inhibition above about 70%; inactive = the rest.

Experiments:
[1] = NCI Yeast Anticancer Drug Screen. Data for the rad50 strain (AID 155);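 also: 0% = growth of vehicle-only cultures of the same strain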; conditions: S. cerevisiae rad50 strain growth inhibition, active compounds read high; at 50.0 µM unless noted
Outline: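 Yeast carrying a defined DNA repair defect were exposed to test compounds, and growth was compared with vehicle-treated controls to give percent inhibition.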

[2] = NCI Yeast Anticancer Drug Screen. Data for the mec2-1 strain (AID 157); conditions: S. cerevisiae mec2-1 strain, active compounds read high; at 50.0 µM unless noted
Outline: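 mec2-1 yeast strain, carrying an alteration in DNA damage repair or cell cycle control, was exposed to compounds; growth inhibition was measured relative to vehicle-treated controls.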

[3] = NCI Yeast Anticancer Drug Screen. Data for the sgs1 mgt1 strain (AID 161);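 also: 0% = growth of cultures given vehicle only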; conditions: S. cerevisiae sgs1 mgt1 strain, active compounds read high; at 50.0 µM unless noted
Outline: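 Compounds are added to genetically altered yeast, and growth is compared with cultures given vehicle alone to give percent inhibition.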

[4] = NCI Yeast Anticancer Drug Screen. Data for the cln2 rad14 strain (AID 165);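 also: 0% = growth equal to vehicle treated cultures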; conditions: S. cerevisiae cln2 rad14 strain, active compounds read high; at 50.0 µM unless noted
Outline: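 Yeast carrying cln2 and rad14 alterations (cell cycle control and DNA damage repair) were exposed to compounds. Growth inhibition was measured against vehicle-treated controls.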

[5] = NCI Yeast Anticancer Drug Screen. Data for the bub3 strain (AID 167); conditions: S. cerevisiae bub3 mutant strain, active compounds read high; at 50.0 µM unless noted
Outline: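 Compounds were applied to a genetically altered yeast strain carrying a cell-cycle control defect. Growth inhibition was scored against vehicle-treated controls.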

[6] = NCI Yeast Anticancer Drug Screen. Data for the mlh1 rad18 strain (AID 175); conditions: S. cerevisiae mlh1 rad18 strain growth inhibition, active compounds read high; at 50.0 µM unless noted
Outline: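 Growth inhibition of the yeast strain was measured after compound exposure and expressed relative to vehicle-treated controls. The strain carries defined defects in DNA damage repair.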

Measured: growth inhibition

Cc1cc(C)c2c(c1)sc1n[nH]c(=S)n12
inactive: [1] 14.1% | [2] 6.7% | [3] 9.05% | [4] -11.4% | [5] -10.8% | [6] 3.95%

BrC1CC2CCC1CC2 (centres undefined)
inactive: [1] -14.7% | [2] -6.45% | [3] -7.2% | [4] -6.8% | [5] -7.05% | [6] 16.6%

C=CCc1cn(C2CC(OC(=O)c3ccc(Cl)cc3)C(COC(=O)c3ccc(Cl)cc3)O2)c(=O)[nH]c1=O (centres undefined)
inactive: [1] -8.85% | [2] -3.6% | [3] -18.8% | [4] -8.6% | [5] 0.6% | [6] -2.4%

Cn1c(=S)[nH]c2c(Cl)cc(Cl)cc2c1=O
inactive: [1] -40.4% | [2] -30.6% | [3] -7.1% | [4] -13.9% | [5] -27.7% | [6] -51.9%

CC1CCC(C(=O)O)(C(Br)C(=O)O)CC1 (centres undefined)
inactive: [1] -14.5% | [2] -12.7% | [3] -12.8% | [4] -27.9% | [5] -20.8% | [6] -3.3%

CCOC(=O)c1oc2cc(O)ccc2c(=O)c1-c1ccc(OC)c(OC)c1
inactive: [1] 5.95% | [2] -1.7% | [3] 16.3% | [4] 3.45% | [5] 4.65% | [6] 11.8%

O=C(Nc1noc(-c2ccccc2)n1)c1ccccc1CNc1noc(-c2ccccc2)n1
inactive: [1] -7.75% | [2] -4.85% | [3] 0.8% | [4] -10.8% | [5] -6.7% | [6] 0%

NC(CSCCB(O)O)C(=O)O (centres undefined)
inactive: [1] -11.7% | [2] -15.2% | [3] -6.5% | [4] -14.6% | [5] -5% | [6] -20.4%

CC(N1CCS(=O)(=O)CC1)P(=O)(O)O (centres undefined)
inactive: [1] 0.3% | [2] 8.3% | [3] 8.8% | [4] -8.5% | [5] 17.8% | [6] 2.3%

CCCCN(CCCC)CC(C(=O)Nc1ccc([N+](=O)[O-])cc1[N+](=O)[O-])/C(C)=N\NC(=S)NN (centres undefined)
inactive: [1] 3.55% | [2] -6.8% | [3] 44.7% | [4] 24.8% | [5] 16.2% | [6] 24.4%

CCOC(=O)c1ccc(-c2ccc(Cl)cc2)[nH]1
inactive: [1] -7.3% | [2] 0% | [3] -3% | [4] 2.45% | [5] 34% | [6] 3.2%

Nc1ccc(N=Nc2c(S(=O)(=O)O)cc3ccccc3c2S(=O)(=O)O)cc1
inactive: [1] -23% | [2] -30.4% | [3] -38.2% | [4] -18.3% | [5] -46.5% | [6] -27.6%

c1ccc2c(c1)nnn2C1CCCCO1 (centres undefined)
inactive: [1] -4.8% | [2] -13.2% | [3] -19.5% | [4] -5.1% | [5] -22.4% | [6] -72.8%

S=C(c1ccccc1)c1cccc2ccccc12
inactive: [1] 57% | [2] 15.1% | [3] 58% | [4] 2.8% | [5] -3.55% | [6] 36.9%

CC(C)(O)CCO
inactive: [1] -38.4% | [2] -40.4% | [3] -17.4% | [4] -10.7% | [5] -25.9% | [6] -33.1%

O=[N+]([O-])c1cc(C(Nc2nncs2)Nc2nncs2)ccc1Cl
inactive: [1] 12.6% | [2] 8.25% | [3] 43.9% | [4] 11% | [5] 2.5% | [6] 46.6%

COc1ccc(/C=N/N=C(/C(=O)c2ccc(OC)cc2)c2ccc(OC)cc2)cc1
inactive: [1] 32.6% | [2] 0.3% | [3] 11.8% | [4] 3.2% | [5] 2.2% | [6] 6.8%

COc1ccc(C(CC(=O)C(C)(C)CN2CCCCC2)SCCS(=O)(=O)O)cc1 (centres undefined)
inactive: [1] -2.75% | [2] -4.9% | [3] -3.15% | [4] 2.85% | [5] -1.6% | [6] 4.15%

O=c1[nH]c(=O)c2nc(-c3cccnc3)cnc2[nH]1
inactive: [1] 2.8% | [2] -0.1% | [3] -9.7% | [4] 1.6% | [5] 0.85% | [6] 7.45%

COc1cc2cnc3c4cc(OC(C)C)c(OC)cc4ccc3c2cc1OC
inactive: [1] -10% | [2] -15.3% | [3] -20.1% | [4] 5.75% | [5] -5.3% | [6] -29.4%

CC(=O)OC1CCC2(C)C(C1)C(=O)OC1C2CCC2(C)C(C(C)CCCC(C)C)CCC12 (centres undefined)
inactive: [1] 27.4% | [2] 3.55% | [3] 2.75% | [4] -12.7% | [5] -3.85% | [6] 23.4%

CCCCNC(=O)c1cc(=O)[nH]c(=O)[nH]1
inactive: [1] 1.5% | [2] -6.55% | [3] 6.6% | [4] 5.6% | [5] -16.1% | [6] 20.1%

CCOC(=O)C1=C(O)C[C@]2(O)C3CC=C(C)[C@@H]4CCO[C@](OC)(C[C@H]2C1)[C@]34C(=O)OC (some centres undefined)
inactive: [1] 1% | [2] 12.8% | [3] 8.35% | [4] 1% | [5] -1.1% | [6] 13.1%

COc1ccc2c(c1)[n+](=O)c(C(=O)CC(=O)C(=O)Nc1cccc(C)c1C)c(C)n2[O-]
inactive: [1] 2.35% | [2] 13.3% | [3] -9.55% | [4] 9.45% | [5] 5.3% | [6] 14.8%

O=C1c2ccccc2C(=O)N1c1ccc(Cc2ccc(N3C(=O)c4ccccc4C3=O)cc2)cc1
inactive: [1] -11.7% | [2] 10.1% | [3] -2.6% | [4] 42.9% | [5] -0.2% | [6] 14.7%

C[n+]1cn(-c2nc3ccccc3nc2[N-]S(=O)(=O)c2ccccc2)c2ccccc21
inactive: [1] -0.2% | [2] -5.7% | [3] -13.2% | [4] -18.4% | [5] -20.1% | [6] -38.5%

CC1(CCC(=O)O)C(=O)C(=O)CC2C1CCC1(C)C(O)CCC21 (centres undefined)
inactive: [1] -9.5% | [2] -0.6% | [3] -7.25% | [4] 0.15% | [5] -4.1% | [6] -17.4%

CNCCCn1c2ccccc2c2c3c(c(-c4ccsc4)cc21)C(=O)NC3=O
inactive: [1] -1.75% | [2] -8.7% | [3] -19.9% | [4] -4.3% | [5] -7.8% | [6] -40.5%

COCCOC(=O)COc1ccccc1
inactive: [1] 22.1% | [2] 23% | [3] 16.2% | [4] 3.5% | [5] -8% | [6] -1.15%

[O-][N+](CCO)(CCO)c1ncnc2nc[nH]c12
inactive: [1] -2.35% | [2] -12.7% | [3] -0.45% | [4] -8.9% | [5] -63.7% | [6] 18.4%

[N-]=[N+]=C(C(=O)CN1CCCC1=O)S(=O)(=O)c1ccccc1
inactive: [1] 10.4% | [2] -6.4% | [3] -6.55% | [4] 9.1% | [5] -2.85% | [6] 16.2%

O=c1n(-c2ccccc2)c(=O)n2n1C1C3C4C5C3C2C5(F)C41 (centres undefined)
inactive: [1] -7.3% | [2] 8.45% | [3] 5.95% | [4] 13.7% | [5] 6.75% | [6] 12.3%

C=C(C)c1ccc(C(C)C)cc1
inactive: [1] -38.5% | [2] -40.1% | [3] -24.6% | [4] 4.55% | [5] -13.6% | [6] -3.25%

O=c1[nH]nc(-c2ccccc2)nc1/C(=N\Nc1ccccc1)c1ccccc1
inactive: [1] 15.5% | [2] -12.3% | [3] 1.05% | [4] 0.85% | [5] 12.5% | [6] 14.7%

CCc1c(CC)c(CC)c(CC)c(CC)c1CC
inactive: [1] -42.3% | [2] -14.7% | [3] -36.4% | [4] -39% | [5] 1.05% | [6] -31.8%

CCOC(=O)/C(C)=C\C=C(\C)CCC=C(C)C
inactive: [1] -8.8% | [2] -19.1% | [3] -2.45% | [4] -28.3% | [5] -15.2% | [6] 15.4%

Cc1ccc(Cl)cc1NC(=O)Nc1ccccc1Cl
inactive: [1] 11.5% | [2] 12.2% | [3] 6.05% | [4] -12.2% | [5] 8.85% | [6] -11%

CCOCCC(=O)OCCCl
inactive: [1] 29.2% | [2] 9.4% | [3] 13.3% | [4] 10.1% | [5] 15.7% | [6] 22.9%

CC1(C)C2CCC1(C)C(/C=N/NC(N)=O)C2 (centres undefined)
inactive: [1] 5.4% | [2] 17.8% | [3] -5.6% | [4] -46% | [5] 20.4% | [6] 12.8%
